Bioassay records (PubChem)
IL1B secr inh: blocks inflammasome-driven IL-1 beta release. 360,000 tested, 4.7% active. THP-1 LPS/ATP IL-1B secretion, AlphaLISA, 16 h; hits give low values. activity change, % at 57.5 µM. AID 743279; in the data active means activity change below about -50%; inconclusive means mostly about -30% to -49%
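Secreted IL-1B measured by AlphaLISA bead assay after 16 h compound exposure of THP-1 cells; compounds (final up to 57.5 uM) added 1 h before LPS (250 ng/mL) and ATP (1.25 mM) stimulation; lower signal means less secretion.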
HT1080 IDH1KD tx: toxicity to HT-1080 IDH1 knockdown cells (counter line); Potency, µM (highest dose often 46.1 µM), for inactives: at the highest dose activity, negative = toxicity, hits mostly cytotoxic; AID 686971; HT-1080 IDH1 knockdown viability, ATP luminescence, 48 h; 360,000 tested, 2% active;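 further: potency means the concentration at half of the fitted maximal effect; 0% = DMSO wells and -100% = cell-free medium wells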
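HT-1080-IDH1KD cells (IDH1 knocked down), 750/well in RPMI with 5% FBS, treated with compound 48 h at 37 degrees C. Viability by CellTiter-Glo luminescence, normalised to DMSO and no-cell wells; concentration-response curves classed.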
DT40 TDP1 CPT: growth inhibition of DT40 Tdp1-/-;hTDP1 cells with camptothecin (screen for TDP1 inhibitors); 420,000 tested, 12% active; chicken DT40 Tdp1-/-;hTDP1 cells + 20 nM CPT, ATP luminescence, 48 h; Potency, µM (series often up to 46.2 µM), without a hit: top-dose activity change, negative = growth inhibition, usual class: inhibitors; AID 686979; further: potency means the concentration at half of the fitted maximal effect; nearly all actives have a fitted effect of over 55% in size
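Cell growth measured by CellTiter-Glo luminescence after a minimum 48 h, 37 C compound exposure with 20 nM CPT in Tdp1-knockout DT40 cells stably expressing hTDP1, seeded 400/well; qHTS titration format.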
HT1080NT lethal: kills 2HG-producing HT-1080-NT fibrosarcoma cells; HT-1080-NT fibrosarcoma viability, CellTiter-Glo ATP luminescence, 48 h; Potency, µM (titrated, usually from 46.1 µM), for inactives: at the highest dose activity, negative = less viability, hits mostly cytotoxic; 360,000 tested, 1.6% active; AID 686970;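 further: NT is the 2HG producing partner of a matched IDH1 knockdown line; potency means the concentration at half of the fitted maximal effect; 0% = DMSO-treated cells and -100% = media-only wells without cells; nearly all actives have a fitted effect of over 55% in size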
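Compounds were tested in concentration-response format on HT-1080-NT cells for 48 hours at 37 degrees C. Cell viability came from CellTiter-Glo luminescence; curves were classified by r2, response magnitude and activity.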
TDP1 cell noCPT: qHTS for Inhibitors of human tyrosyl-DNA phosphodiesterase 1 (TDP1): qHTS in cells in absence of CPT; DT40 Tdp1-/- hTDP1 cells, no CPT, ATP luminescence, 48 h; 420,000 tested, 15% active; Potency, µM (top dose mostly 46.2 µM), without a hit: at the highest dose activity change, negative = growth inhibition, hits mostly inhibitors; further: potency means the concentration at half of the fitted maximal effect; nearly all actives have a fitted effect of over 55% in size
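Readout: luminescence from CellTiter-Glo after 30 min in the dark at RT. Cells: DT40 Tdp1-/- with stable hTDP1, 400/well. Exposure: compounds alone, ≥48 hr, 37 °C.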
Starred values were filed as active, the others as inactive; u = inconclusive; x = no result given; [ ] = dose if it differs, or a comment. Hits are enriched below; roughly 19% of the tested compounds scored in any of these assays. Unless noted, the call rests on the fitted dose curve; in most records, active means well fitted curve in the direction sought with a large enough effect; inconclusive means small, poorly fitted or top-dose-only effect, or another doubt; inactive means no such curve, though single readings can be large; an effect the other way counts as inactive or inconclusive. Unless noted, on the % scale 0 is the no-effect control and ±100 the full control effect.

SMILES	IL1B secr inh	HT1080 IDH1KD tx	DT40 TDP1 CPT	HT1080NT lethal	TDP1 cell noCPT
Cc1ccc(C(C)C)c(OCCCN(C)Cc2ccccc2)c1	-21	u	16µM*	-22%	23µM*
COc1ccc(/C=N/NC(=O)c2cc(C(C)(C)C)[nH]n2)cc1COc1ccc(F)cc1F	-77*	u	u	u	23µM*
COc1ccc(Cn2ccc3nc(C)c(C(=O)N4CCN(c5ccc(OC)cc5)CC4)cc3c2=O)cc1	x	x	23µM*	x	23µM*
CN(C(=O)COC(=O)c1ccc(Cl)c(S(=O)(=O)NCc2ccccc2)c1)C1CCS(=O)(=O)C1 (stereo not drawn)	11	10%	-17%	1%	3%
Fc1ccc(/C=N/Nc2nccnc2Cl)cc1	u	u	-27%	u	-26%
COc1ccc(CNC(=O)Nc2nnc([C@@H]3C[C@H](O)[C@@H](CO)O3)s2)cc1	-21	-5%	4%	-6%	-26%
CC(=O)Nc1sc(C)c(C)c1C(=O)OCC(=O)Nc1ccccc1	-4	-3%	u	5%[9.24 µM]	-17%
CC(=O)N1CCc2cc(S(=O)(=O)Nc3ccc(C)cc3C)ccc21	0	-4%	u	-10%	-24%
CC(CS(=O)(=O)c1ccc2c(c1)NC(=O)CS2)C(=O)N1CCN(c2cccc(Cl)c2)CC1 (stereo not drawn)	-25	-9%	18µM*	-5%	u
COc1ccc(S(=O)(=O)N(CC(=O)Nc2cc(C)cc(C)c2)c2ccc(Cl)cc2)cc1	x	x	u	x	23µM*
CCOCCCNC(=O)CN1C(=O)/C(=C\c2ccc(C)cc2)Sc2ccccc21	2	2%	21µM*	2%	u
CCCCN(Cc1ccccc1)C(=O)CCN1C(=O)C2C3C=CC(C3)C2C1=O (stereo not drawn)	22	10%	-21%	3%	-10%
C#CC(C)(CC)NC(=O)c1cc2nc(C3CC3)cc(C(F)(F)F)n2n1 (stereo not drawn)	-2	1%	2%	10%	-7%
COc1cc(/C=C2\CCC(C)C3=C(c4cc(OC)c(OC)c(OC)c4)C(C#N)=C(N)OC32)cc(OC)c1OC (stereo not drawn)	-16	u	2.6µM*	-19%	3.7µM*
NC(=S)N/N=C/C=C/c1ccccc1	-23	24%	5.8µM*	11%	5.8µM*
Cc1cc(NC(=O)/C=C/c2ccccc2)no1	-9	7%	-25%	6%	-15%
O=C(Nc1cccc(S(=O)(=O)N2CCCCC2)c1)c1ccc([N+](=O)[O-])o1	-92*	5.2µM*	6.5µM*	10µM*	4.1µM*
Cc1ccc2c(CN3CCN(Cc4ccccc4)CC3)cc(=O)oc2c1C	-74*	-11%	u	-1%	18µM*
Cc1cc(Cl)c(O)c(-n2nc3ccccc3n2)c1	3	18%	21µM*	10%	u
Cc1ccccc1NC(=O)CSc1nc2c(oc3ccccc32)c(=O)n1-c1ccccc1F	x	x	u	x	23µM*
COc1cc(OC)c(NC(=O)c2cnn(-c3cccc(Cl)c3C)c2C2CCN(C(=O)OC(C)(C)C)CC2)cc1Cl	x	x	-28%	x	-28%
N/C(=N\OC(=O)CCn1cccc(C(F)(F)F)c1=O)c1ccc(Cl)cc1	23	-15%	u	-20%	u
O=c1[nH]c(-c2cccnc2)nc2ccccc12	27	0%	-28%	2%	-5%
CC(C)(C)c1ccc(C(=O)NC(=S)NCc2cccnc2)cc1	4	-15%	16µM*	-9%	18µM*
COc1cccc(N2CCN(C(=O)c3ccc(CS(=O)c4ccccc4Cl)o3)CC2)c1 (stereo not drawn)	55	0.0082µM*	0.029µM*	u	0.0052µM*
SMILES	IL1B secr inh	HT1080 IDH1KD tx	DT40 TDP1 CPT	HT1080NT lethal	TDP1 cell noCPT
COc1ccc(CC(=O)Nc2cc(S(=O)(=O)N3CCCCC3)ccc2C)cc1OC	27	-13%	u	-19%	18µM*
O=C(CN1C(=O)C2C3CCC(C3)C2C1=O)N1CCN(Cc2ccccc2)CC1 (stereo not drawn)	42	13%	15%	8%	-14%
Nc1ccc(/C=C/c2ccc(N)cc2S(=O)(=O)O)c(S(=O)(=O)O)c1	x	x	-1%	x	-17%
COc1ccc(-c2oc3ncn4nc(-c5ccccc5C)nc4c3c2-c2ccc(OC)cc2)cc1	x	x	-15%	x	-6%
COc1ccc(NC(=O)c2ccc(C(=O)Nc3ccc(OC)cc3OC)cc2)c(OC)c1	18	5%	7%	12%	-19%
CCOc1ccccc1NC(=O)CSC1=Nc2ccccc2C2=NC(CC(=O)NCc3ccc4c(c3)OCO4)C(=O)N12 (stereo not drawn)	x	x	u	x	23µM*
Cc1nc(-c2cccc(NS(C)(=O)=O)c2)cs1	-18	3%	11%	-1%	6%
O=[N+]([O-])c1c(Nc2ccccc2O)cc(Cl)c2nonc12	-102*	5.8µM*	4.6µM*	10µM*	3.7µM*
COCCCNC(=O)CCc1c(C)nc2cc(-c3ccc(Cl)cc3)nn2c1C	x	x	18µM*	x	u
O=C(COc1ccc(F)cc1Cl)Nc1cccc(S(=O)(=O)N2CCCCCC2)c1	-12	-6%	u	-11%	u
CN(CC(=O)Nc1ccc(Cl)c(C(F)(F)F)c1)C(=O)c1cc(-c2ccncc2)nc2ccccc12	-96*	7%	u	4%	18µM*
Cc1ccccc1-n1c(/C=C/c2c(C)n(C)c3ccccc23)nc2ccccc2c1=O	x	x	6.5µM*	x	8.2µM*
Cn1c(=O)[nH]c(=O)c2c1nc(N1CCN(c3ccccc3)CC1)n2CCSc1ncccn1	-7	0%	u	0%	10µM*
COc1ccc(-c2csc(C3=C(O)CN(Cc4ccc(Cl)cc4)C3=N)n2)cc1OC	-22	u	-12%	0%	-30%
COc1ccc(NC(=O)c2sc3nc(C)c(C(=O)Nc4ccc(C)cc4C)c(-c4sccc4C)c3c2N)cc1	x	x	5%	x	-20%
COc1ccc(NC(=O)CCC(=O)N(Cc2ccc(OC)c(OC)c2)c2nccs2)c(OC)c1	1	0%	-18%	6%	-19%
COc1ccccc1CNC(=O)C1(C)CCN1Cc1ccc(OC(F)(F)F)cc1 (stereo not drawn)	-10	u	16µM*	u	u
COc1ccccc1NC(=O)CN1C(=O)COc2ccc(S(=O)(=O)N3CCCCCC3)cc21	-8	-14%	u	-4%	-11%
COc1ccc(CCNC(=O)CCCCn2c(=O)c3ccccc3n(Cc3cc(C)ccc3C)c2=O)cc1OC	x	x	-17%	x	8%
COc1ccc(CCCC(=O)Nc2ccc(F)cc2)cc1	15	5%	-23%	12%	-24%
Cc1ccc(-n2nc(C(=O)Nc3ccc(C)c(F)c3)c3c4ccccc4n(C)c3c2=O)cc1	x	x	3%	x	0%
COc1ccc(S(=O)(=O)Nc2cccc(F)c2)cc1C	3	3%	-22%	6%	-17%
CCOc1ccc(NS(=O)(=O)c2cnc(Cl)c(Cl)c2)cc1	-99*	u	u	u	u
CCC1CN(CCNC(=O)c2cc(C(C)C)nn2C)Cc2cc(OC)ccc2O1 (stereo not drawn)	x	x	-13%[9.04 µM]	x	-23%
